# Bioassay records (PubChem)
# HT1080 IDH1KD tx = toxicity to HT-1080 IDH1 knockdown cells (counter line); HT-1080 IDH1 knockdown viability, ATP luminescence, 48 h; Potency, µM (highest dose often 46.1 µM), for inactives: top-dose activity, negative = toxicity, actives largely listed as cytotoxic; 360,000 tested, 2% active;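 note: potency is the fitted concentration of half-maximal effect; 0% = DMSO wells and -100% = cell-free medium wells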
#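 Viability of IDH1-knockdown HT-1080 fibrosarcoma cells was assessed by CellTiter-Glo after 48 h at 37 °C with titrated compound; concentration-effect curves were classified by fit quality and response size.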
# DT40 TDP1 CPT = growth inhibition of DT40 Tdp1-/-;hTDP1 cells with camptothecin (screen for TDP1 inhibitors) | Potency, µM (highest dose often 46.2 µM), without a hit: at the highest dose activity change, negative = growth inhibition, usual class: inhibitors | chicken DT40 Tdp1-/-;hTDP1 cells + 20 nM CPT, ATP luminescence, 48 h | 420,000 tested, 12% active | AID 686979; note: potency is the fitted concentration of half-maximal effect; nearly all actives have a fitted effect of over 55% in size
#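 Cell growth measured by CellTiter-Glo luminescence after a minimum 48 h, 37 C compound exposure with 20 nM CPT in Tdp1-knockout DT40 cells stably expressing hTDP1, seeded 400/well; qHTS titration format.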
# IL-1B inflam inh = inflammasome signaling inhibition, IL-1 beta readout; THP-1 LPS/ATP IL-1B secretion, AlphaLISA, 16 h; stronger effect = lower value; activity change, % at 57.5 µM; 360,000 tested, 4.7% active; AID 743279; in the data active = activity change below about -50%; inconclusive = mostly about -30% to -49%
#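 Secreted IL-1B measured by AlphaLISA bead assay after 16 h compound exposure of THP-1 cells; compounds (final up to 57.5 uM) added 1 h before LPS (250 ng/mL) and ATP (1.25 mM) stimulation; lower signal means less secretion.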
# HT1080-NT tox = kills 2HG-producing HT-1080-NT fibrosarcoma cells; HT-1080-NT fibrosarcoma viability, CellTiter-Glo ATP luminescence, 48 h; Potency, µM (series often up to 46.1 µM), for the others: at the top dose activity, negative = less viability, most hits filed as cytotoxic; 360,000 tested, 1.6% active;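 note: NT is the 2HG producing partner of a matched IDH1 knockdown line; potency is the fitted concentration of half-maximal effect; 0% = DMSO-treated cells and -100% = media-only wells without cells; nearly all actives have a fitted effect of over 55% in size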
#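 A 48-hour cytotoxicity screen used HT-1080-NT cells plated 2 hours before compound delivery. ATP-based CellTiter-Glo luminescence measured viability, normalized to DMSO and no-cell controls.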
# TDP1 cell noCPT = qHTS for Inhibitors of human tyrosyl-DNA phosphodiesterase 1 (TDP1): qHTS in cells in absence of CPT. Potency, µM (titrated, usually from 46.2 µM), without a hit: at the highest dose activity change, negative = growth inhibition, hits mostly inhibitors. 420,000 tested, 15% active. DT40 Tdp1-/- hTDP1 cells, no CPT, ATP luminescence, 48 h. AID 686978, 2013; note: potency is the fitted concentration of half-maximal effect; nearly all actives have a fitted effect of over 55% in size
#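 Growth kinetics read by CellTiter-Glo luminescence after ≥48 hr at 37 °C. Cells: DT40 Tdp1-/- stably carrying human TDP1, 400 per well, compound exposure in the absence of CPT (DMSO vehicle).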
# The depositor's hits bear a star; ? = inconclusive; · = no result shown; [ ] = dose if it differs, or a comment. Most compounds without a hit are left out; they make up all but 19% or so of the library. Unless noted, calls come from the whole dose curve; as a rule, active = well fitted curve in the direction sought with a large enough effect; inconclusive = small, poorly fitted or top-dose-only effect, or another doubt; inactive = no such curve, though single readings can be large; an effect the other way counts as inactive or inconclusive. Unless noted, % is set by controls: 0 for no effect and ±100 for the full control effect.
SMILES,HT1080 IDH1KD tx,DT40 TDP1 CPT,IL-1B inflam inh,HT1080-NT tox,TDP1 cell noCPT
Cc1cccc(OCC2=NS(=O)(=O)c3ccccc3N2)c1,1%,-22%,26,1%,-17%
CC(C)CCNC(=O)Cc1ccc(NC(=O)N2CCCCc3ccccc32)cc1,·,-24%,·,·,?
O=C(Oc1ccc(N(Cc2cccs2)C2=NS(=O)(=O)c3ccccc32)cc1)c1ccccc1,-5%,?,7,-4%,23µM*
Cc1ccc(S(=O)(=O)N2CCOCC2)cc1C(=O)N1c2ccccc2Sc2ccccc21,-10%,?,-7,-3%,23µM*
CCc1ccc(NC(=O)C(C)OC(=O)c2ccc(NS(=O)(=O)c3ccc(C)c([N+](=O)[O-])c3)cc2)cc1 (stereo not drawn),?,?,-77*,?,?
CC1=CC(C)(C)N2C(=O)C3(SCC(=O)N3c3ccc(O)cc3)c3cc(C)cc1c32 (stereo not drawn),1%,-5%,36,2%,-1%
Cc1cc(CN2CCN(c3cccc(C)c3C)CC2)cs1,·,23µM*,·,·,15µM*
Nc1nc2c(ncn2C2OC(CO)CC2O)c(=O)[nH]1 (stereo not drawn),·,0.92µM*,·,·,1.5µM*
c1ccc2c(c1)nnn2Cc1nnc2sc(-c3ccc4c(c3)OCCO4)nn12,4%,?,6,-1%,16µM*
COS(C)(=O)=O,·,6%,·,·,-12%
Cc1ccc(Nc2c(-c3ccccc3O)nc3ccc(Br)cn23)cc1,·,-16%,·,·,-1%
CCSc1ccc([C@@H]2[C@@H]3C(=O)N(C)C(=O)[C@@H]3[C@]3(C(=O)OC)CCCCN23)cc1,-1%,16µM*,?,2%,?
COC(=O)c1c(Oc2ccc(C(C)=O)cc2)nnc(-c2ccccc2)c1-c1ccccc1,·,18µM*,·,·,?
O=C1c2ccccc2C(=O)N1CC(=O)N1c2ccccc2CCc2ccccc21,-3%,-17%,63,-11%,?
Cc1oc(C(C)(C)C)cc1C(=O)N1CCN(c2ncccc2C(F)(F)F)CC1,-9%,?,-6,-7%,23µM*
Cc1cccc(OCC(=O)N(Cc2ccc(F)cc2)C2CCS(=O)(=O)C2)c1C (stereo not drawn),-1%,-22%,2,22%,-1%
O=C(COC(=O)c1cccc(F)c1)Nc1cccc(S(=O)(=O)N2CCCCC2)c1,4%,-17%,9,-1%,?
CCN(CC)C(=O)CSc1nc2ccccc2c(=O)n1CC1CCCCC1,?,23µM*,-25,?,16µM*
CCc1ccc(Nc2n[n+](C)c(-c3ccncc3)s2)cc1,0%,16µM*,37,-15%,26µM*
CC(C)OCCCNc1ncnc2c1nc1n2CCCC1,11%,-23%,22,0%,-3%
COc1ccc2sc(N(CCCN(C)C)C(=O)c3ccc(S(=O)(=O)N(C)Cc4ccccc4)cc3)nc2c1,-3%,?,-93*,-9%,15µM*
Cc1cccc(C)c1NS(=O)(=O)c1cc2c3c(c1)CCN3C(=O)CC2,0%,-2%,-4,3%,-16%
O=C(CN1CCN(S(=O)(=O)c2cccc(Cl)c2)CC1)NCC1(N2CCOCC2)CCCCC1,3%,?,-20,-10%[9.24 µM],?
C=CCC1(CC=C)CCCN1C(=O)C1CCC(=O)N(CCc2ccccc2)C1 (stereo not drawn),-1%,9.2µM*,-16,1%,5.8µM*
CCOc1cc(-c2cc(-c3ccc(C)cc3)nc(N)c2C#N)ccc1O,13µM*,?,18,8.9µM*,21µM*
SMILES,HT1080 IDH1KD tx,DT40 TDP1 CPT,IL-1B inflam inh,HT1080-NT tox,TDP1 cell noCPT
CCOC(=O)C1(C)NC(c2ccccc2F)C2C(=O)N(c3cccc(C(C)=O)c3)C(=O)C21 (stereo not drawn),-1%,23µM*,13,?,18µM*
CC1CCc2nn(CC(=O)Nc3ccccc3Cl)cc2C1 (stereo not drawn),·,-26%,·,·,-27%
CC(C)/C=C1\CC/C(=C\c2ccc(N(C)C)cc2)C1=O,17%,-28%,?,12%,?
CCOC(=O)c1sc(NC(=O)C2CCC2)cc1C,-1%,-10%,?,-1%,21µM*
COc1cc(NC(=O)c2sc3nc(C)nc(N4CCOCC4)c3c2C)cc(OC)c1OC,-24%,21µM*,?,-12%,12µM*
COc1ccc(S(=O)(=O)N(C)C)cc1NS(=O)(=O)c1ccc(F)c(F)c1F,13%,-3%,17,0%,?
CC(C)n1cc(/C=C/c2cc[n+](C)cc2)c2ccccc21,9.2µM*,0.52µM*,-76*,?,0.52µM*
O=C(CSc1c2c(nc3ccc(Cl)cc13)CCCC2)N1CCN(c2cccc(Cl)c2)CC1,·,16µM*,·,·,?
CCOc1cc(CNc2ccc3c(c2)OCCO3)cc(Br)c1OCC,2.3µM*,2.6µM*,-11,1.8µM*,0.82µM*
CCC(C)Sc1ccc([C@H]2N[C@@](C)(C(=O)OC)[C@H]3C(=O)N(CC)C(=O)[C@@H]23)cc1OC (stereo partly drawn),4%,?,35,12%,?
COc1ccccc1NC1=C(Cl)C(=O)N(C2CCCCC2)C1=O,8%,18µM*,-12,9%,26µM*
COc1ccc(Cl)c(-c2cc(C(=O)NCc3ccc(C(F)(F)F)cc3)[nH]n2)c1,-12%,16µM*,-28,-18%,?
Cc1cccc(NC(=O)CN2C(=O)c3cccnc3Oc3ccc(Cl)cc32)c1C,·,-98%,·,·,21µM*
COc1ccc(C(=O)N2CCN(c3ccc(F)cc3)CC2)cc1S(=O)(=O)NC1CC1,0%,-22%,-13,5%,?
O=C(Nc1nccs1)c1csc2c1CCCC2,-5%,2%,-22,-14%,-10%
O=C(c1cc2ccccc2oc1=O)N(c1ccccc1)C1C=CS(=O)(=O)C1 (stereo not drawn),0%,-4%,-54*,-3%,-19%
O=S(=O)(c1ccc(F)cc1)N1CCN=C1SCc1cccnc1,0%,-5%,21,4%,?
CCN(CC)C(=O)c1ccc(/C=C/c2c[nH]c3ccccc23)[n+](C)c1,3%,-25%,5,8%,?
O=C(c1cc(=O)c2ccccc2o1)N1CCN(c2cccc(Cl)c2)CC1,-3%,?,-11,2%,?
Cc1ccc(-c2noc(CSc3nnc(Cc4ccccc4)n3-c3ccc(Cl)cc3)n2)cc1,?,-15%,-24,?,-30%
